As a reminder, the AC50 is the concentration giving half of the maximal activity seen.

Where “and” joins values, the source holds several entries; their conditions need not be identical. Equal values may be shown once. Inconclusive results are not listed. Where a structure was tested more than once in an assay, its records may differ in their call. Calls of active or inactive are those of the source. Rule for the calls, unless noted: active = hit-call score of the fitted dose curve at least 0.9, where 1 is the maximum; inconclusive = response in the unintended direction; inactive = score below 0.9.

Assay [1] deals with Nuclear receptor subfamily 1 group I member 3 (Homo sapiens) (UniProt Q14994). The assay can be described thus: ATG_CAR_TRANS: Attagene TRANS-FACTORIAL HepG2 Assay for human Constitutive Androstane Receptor (CAR) (AID 2282969).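 Note: activators raise reporter mRNA above DMSO so AC50 marks induction.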 The following applies: HepG2 Attagene TRANS-FACTORIAL CAR reporter. The method, boiled down: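 HepG2 cells transiently transfected with GAL4-UAS reporter units; TRANS format reads activity of exogenous chimeric NR-Gal4 protein. After 24 h dosing, reporter mRNA quantified by RT-PCR, 6-FAM labelling and capillary electrophoresis; gain of signal fitted against DMSO.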

In assay [2] the target is human Peroxisome Proliferator-activated Receptor delta (PPARd), PPARD (gene 5467) (UniProt Q03181). The assay can be described thus: ATG_PPARd_TRANS: Attagene TRANS-FACTORIAL HepG2 Assay for human Peroxisome Proliferator-activated Receptor delta (PPARd) (AID 2283002). The method, boiled down:
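Fluorescence from capillary electrophoresis of labelled RT-PCR reporter fragments gives the signal; DMSO sets baseline. Cells: HepG2 transiently carrying GAL4-UAS reporter units plus chimeric nuclear receptor-Gal4 proteins, exposed to chemicals for 24 h.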

For assay [3], the target named is Nuclear receptor subfamily 1 group I member 2 (Homo sapiens) (UniProt O75469). Description: ATG_PXR_TRANS: Attagene TRANS-FACTORIAL HepG2 Assay for human Pregnane X Receptor (PXR) (AID 2283008). In outline: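 Measures mRNA induction of a GAL4-UAS-driven reporter in human HepG2 cells transiently expressing PXR fused to Gal4, following 24 h treatment. DMSO served as negative control and baseline.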

In assay [4] the target is human RAR-related Orphan Receptor beta (RORb), RORB (gene 6096) (UniProt Q92753). The assay can be described thus: ATG_RORb_TRANS: Attagene TRANS-FACTORIAL HepG2 Assay for human RAR-related Orphan Receptor beta (RORb) (AID 2283010). The method, boiled down:
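Readout is reporter-gene mRNA induction, detected as fluorescence after RT-PCR and capillary electrophoresis, fitted for gain of signal against DMSO controls. Transiently transfected HepG2 liver cells carrying GAL4-UAS reporter constructs were treated for 24 hours.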

Assay [5] has as its target Retinoic acid receptor RXR-alpha (Homo sapiens) (UniProt P19793). Description: ATG_RXRa_TRANS: Attagene TRANS-FACTORIAL HepG2 Assay for human Retinoid X Receptor alpha (RXRa) (AID 2283012). The method, boiled down: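 Transient transfection of human HepG2 with multiple GAL4-UAS reporter constructs; 24 h compound exposure; total RNA isolated, reverse-transcribed, PCR-amplified, 6-FAM labelled, HpaI-cut, resolved by capillary electrophoresis. Positive-direction fit versus DMSO.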

In assay [6] the target is human Vitamin D Receptor (VDR), VDR (gene 7421) (UniProt P11473). The assay can be described thus: ATG_VDR_TRANS: Attagene TRANS-FACTORIAL HepG2 Assay for human Vitamin D Receptor (VDR) (AID 2283022). The method, boiled down: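 Fluorescence of labelled reporter cDNA fragments, resolved by capillary electrophoresis, gives mRNA induction after 24 h treatment of HepG2 cells carrying transfected Gal4-fusion reporter units. Activity is fitted in the positive direction with DMSO as baseline.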

Assay [7] is described as follows: TOX21_p53_BLA_p3_viability: Viability Assessment in the Tox21 HCT-116 p53 Agonism Beta-lactamase Assay, Phase 3 (AID 2283593).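 Note: cells exposed to compound for 16 h before reading.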 In outline: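 HCT116 cells, 4000/well, dosed 5 h after plating by pin transfer (217-fold dilution from DMSO stock) and incubated 16 h at 37C, 5% CO2. Viability read as ATP luminescence with CellTiter-Glo after 30 min at room temperature.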

A short description of assay [8]: TOX21_p53_BLA_p4_viability: Viability Assessment in the Tox21 HCT-116 p53 Agonism Beta-lactamase Assay, Phase 4 (AID 2283597).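 Note: hits lower the luminescence signal meaning cytotoxicity.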 The method, boiled down:
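Compound exposure of HCT116 cells lasts 16 h at 37C, 5% CO2, with DMSO stocks diluted 217-fold. Cellular ATP is then quantified by CellTiter-Glo luminescence after 30 min at room temperature.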

Assay [9] is described as follows: ACEA_ER_AUC_viability: ACEA Biosciences xCELLigence Real-Time Cell Analysis on Estrogen Receptor Agonism for Viability (AID 2283782).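 Note: continuous compound exposure with impedance area under curve over 80 h; hit means loss of impedance signal meaning reduced cell growth or viability.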 In outline:
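T47D cells preconditioned in phenol red-free RPMI with charcoal-stripped FBS, then dosed with 8-point 1:4 series from 100 uM (up to 0.5% DMSO). Impedance monitored up to ~80 h; area-under-curve loss versus DMSO taken as viability.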

Assay [10] is described as follows: ATG_ERE_CIS: Attagene CIS-FACTORIAL HepG2 Assay for Estrogen Response Element (ERE) (AID 2282940; active = hit-call score of the fitted dose curve at least 0.9, where 1 is the maximum; inactive = score below 0.9). The settings on record: HepG2 ERE cis-reporter, Attagene RNA transcript; actives raise or lower the signal. The method, boiled down: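 HepG2 cells transiently transfected with multiplexed cis-element reporter units, measuring endogenous transcription factor activity; ERE reporter mRNA quantified after 24 h exposure by RT-PCR, fluorescent labelling, HpaI digestion and capillary electrophoresis. Bidirectional change versus DMSO.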

In assay [11] the target is Bile acid receptor (Homo sapiens) (UniProt Q96RI1). Description: ATG_IR1_CIS: Attagene CIS-FACTORIAL HepG2 Assay for human Nuclear Receptor Subfamily 1 Group H Member 4 (NR1H4), IR1 submotif (AID 2282946; active = hit-call score of the fitted dose curve at least 0.9, where 1 is the maximum; inactive = score below 0.9). The settings on record: IR1 reporter transcription, actives raise or lower the signal. In outline: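 HepG2 cells transiently transfected with multiple cis-promoter-driven reporter units to measure endogenous transcription factor activity; 24 h exposure. Reporter mRNA read by RT-PCR, FAM labelling, HpaI digestion and capillary electrophoresis. Bidirectional fit versus DMSO.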

Assay [12] can be described thus: ATG_XTT_Cytotoxicity: Cytotoxicity Assessment in the Attagene TRANS-FACTORIAL HepG2 Assay (AID 2283584). The method, boiled down:
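Transfect HepG2 with GAL4-UAS reporter units, dose compound, incubate 24 h, then measure viable cell number by XTT. Fit concentration response against DMSO baseline.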

Assay [13] in a line: BSK_4H_Eotaxin3: BioMAP Diversity Plus: 4H Assay for Eotaxin 3 Biomarker Activity (AID 2283000; active = hit-call score of the fitted dose curve at least 0.9, where 1 is the maximum; inactive = score below 0.9). The following applies: primary human endothelial cells (HUVEC); actives raise or lower the signal. In outline: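 Endothelial primary cells (human umbilical vein) exposed to compound for 24 h. ELISA detection of Eotaxin-3.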
Read-out in assay [14]: Intercellular Adhesion Molecule 1 (ICAM1), ICAM1 (gene 3383)
The assay can be described thus: BSK_3C_ICAM1: BioMAP Diversity Plus: 3C Assay for Intercellular Adhesion Molecule 1 (ICAM1) Biomarker Activity (AID 2283003; active = hit-call score of the fitted dose curve at least 0.9, where 1 is the maximum; inactive = score below 0.9). The settings on record: primary human endothelial cells (HUVEC); actives raise or lower the signal. In outline: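 ICAM-1 levels measured by ELISA after HUVEC cultures in the 3C system had been dosed for 24 h. Gain or loss of signal relative to DMSO was fitted in both directions.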

Read-out in assay [15]: Monokine induced gamma interferon (MIG), CXCL9 (gene 4283)
Description: BSK_3C_MIG: BioMAP Diversity Plus: 3C Assay for Monokine induced gamma interferon (MIG) Biomarker Activity (AID 2283021; active = hit-call score of the fitted dose curve at least 0.9, where 1 is the maximum; inactive = score below 0.9;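 for AC50: MIG protein level measured by immunoassay in the treated endothelial cultures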). The following applies: primary human endothelial cells (HUVEC); actives raise or lower the signal. The method, boiled down: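 Read-out is ELISA detection of MIG on human umbilical vein endothelial cells, taken 24 h after dosing. Gain or loss of signal was scored relative to DMSO controls using bidirectional curve fitting.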

Read-out in assay [16]: Urokinase-type plasminogen activator receptor (uPAR), PLAUR (gene 5329)
Description: BSK_4H_uPAR: BioMAP Diversity Plus: 4H Assay for Urokinase-type plasminogen activator receptor (uPAR) Biomarker Activity (AID 2283030; active = hit-call score of the fitted dose curve at least 0.9, where 1 is the maximum; inactive = score below 0.9). The following applies: primary human endothelial cells (HUVEC); actives raise or lower the signal. In outline:
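Chemicals are dosed onto human vascular endothelial primary cells (umbilical vein). After 24 h, uPAR is read by ELISA. Gain or loss of signal is fitted relative to DMSO.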

Read-out in assay [17]: Monokine induced gamma interferon (MIG), CXCL9 (gene 4283)
Description: BSK_BE3C_MIG: BioMAP Diversity Plus: BE3C Assay for Monokine induced gamma interferon (MIG) Biomarker Activity (AID 2283035; active = hit-call score of the fitted dose curve at least 0.9, where 1 is the maximum; inactive = score below 0.9). The settings on record: primary human bronchial epithelial cells; actives raise or lower the signal. The method, boiled down: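 Primary human bronchial epithelial cells treated for 24 h; MIG levels measured by ELISA, fitted bidirectionally versus DMSO. Parallel SRB total-protein staining assessed cytotoxicity.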

Read-out in assay [18]: urokinase plasminogen activator (uPA), PLAU (gene 5328)
Description: BSK_BE3C_uPA: BioMAP Diversity Plus: BE3C Assay for urokinase plasminogen activator (uPA) Biomarker Activity (AID 2283038; active = hit-call score of the fitted dose curve at least 0.9, where 1 is the maximum; inactive = score below 0.9;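 for outcome: uPA protein level quantified by ELISA in cell cultures; uPA read one day after compound addition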). The settings on record: primary human bronchial epithelial cells; actives raise or lower the signal. The method, boiled down:
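Measured by ELISA: uPA from human primary bronchial epithelial cells 24 h after chemical treatment. Values derive from bidirectional curve fitting with DMSO serving as negative control. Total protein by SRB staining in parallel wells flagged overt cytotoxicity.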

Assay [19] is described as follows: TOX21_p53_BLA_p5_viability: Viability Assessment in the Tox21 HCT-116 p53 Agonism Beta-lactamase Assay, Phase 5 (AID 2283600). In outline:
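Counter-readout for cytotoxicity: ATP-dependent luminescence from CellTiter-Glo, read in the beta-lactamase wells after 30 min at RT, following a 16 h compound exposure at 37C.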

Assay [20] concerns the target Glucocorticoid receptor (Homo sapiens) (UniProt P04150). The assay can be described thus: ATG_GR_TRANS: Attagene TRANS-FACTORIAL HepG2 Assay for human Glucocorticoid Receptor (GR) (AID 2282978).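 Note: activators score as hits since higher reporter transcript over DMSO is fitted.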 The settings on record: HepG2 Attagene TRANS GR reporter, mRNA transcription. In outline: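 Reporter transcript levels, detected by fluorescence after RT-PCR and capillary electrophoresis, served as the endpoint. HepG2 cells bearing transfected GAL4-UAS reporters responsive to NR-GAL4 chimeras were incubated with compound 24 h; DMSO defined baseline.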

Bile acid receptor (Homo sapiens), sequence (Q96RI1 whole entry, looked up): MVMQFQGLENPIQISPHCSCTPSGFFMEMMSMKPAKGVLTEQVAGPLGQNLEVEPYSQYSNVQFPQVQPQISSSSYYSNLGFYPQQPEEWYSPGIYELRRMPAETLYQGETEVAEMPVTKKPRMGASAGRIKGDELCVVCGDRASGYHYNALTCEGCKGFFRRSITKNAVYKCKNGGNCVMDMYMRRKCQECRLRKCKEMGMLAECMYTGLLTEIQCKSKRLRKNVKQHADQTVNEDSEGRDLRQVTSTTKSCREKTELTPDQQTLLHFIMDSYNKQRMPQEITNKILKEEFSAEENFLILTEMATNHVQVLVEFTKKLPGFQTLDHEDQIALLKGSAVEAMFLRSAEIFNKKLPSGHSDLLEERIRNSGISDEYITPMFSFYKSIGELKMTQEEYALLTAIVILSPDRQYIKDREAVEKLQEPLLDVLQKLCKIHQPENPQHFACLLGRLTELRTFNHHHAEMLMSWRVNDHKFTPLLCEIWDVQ
human Peroxisome Proliferator-activated Receptor delta (PPARd), PPARD (gene 5467), sequence (Q03181 whole entry, looked up, the tested form may be a part): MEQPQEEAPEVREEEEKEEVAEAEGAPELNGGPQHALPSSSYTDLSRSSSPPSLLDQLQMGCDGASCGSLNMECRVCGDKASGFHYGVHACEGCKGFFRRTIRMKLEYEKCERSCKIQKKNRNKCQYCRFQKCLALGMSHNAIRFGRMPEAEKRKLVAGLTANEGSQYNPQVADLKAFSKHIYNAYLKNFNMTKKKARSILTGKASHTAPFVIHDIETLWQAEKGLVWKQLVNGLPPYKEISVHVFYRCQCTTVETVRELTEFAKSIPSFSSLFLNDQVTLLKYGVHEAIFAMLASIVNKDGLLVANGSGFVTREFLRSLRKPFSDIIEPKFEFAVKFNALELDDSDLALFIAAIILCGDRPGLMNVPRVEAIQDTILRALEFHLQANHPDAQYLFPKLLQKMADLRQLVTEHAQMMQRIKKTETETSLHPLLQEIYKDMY
human RAR-related Orphan Receptor beta (RORb), RORB (gene 6096), sequence (Q92753 whole entry, looked up, the tested form may be a part): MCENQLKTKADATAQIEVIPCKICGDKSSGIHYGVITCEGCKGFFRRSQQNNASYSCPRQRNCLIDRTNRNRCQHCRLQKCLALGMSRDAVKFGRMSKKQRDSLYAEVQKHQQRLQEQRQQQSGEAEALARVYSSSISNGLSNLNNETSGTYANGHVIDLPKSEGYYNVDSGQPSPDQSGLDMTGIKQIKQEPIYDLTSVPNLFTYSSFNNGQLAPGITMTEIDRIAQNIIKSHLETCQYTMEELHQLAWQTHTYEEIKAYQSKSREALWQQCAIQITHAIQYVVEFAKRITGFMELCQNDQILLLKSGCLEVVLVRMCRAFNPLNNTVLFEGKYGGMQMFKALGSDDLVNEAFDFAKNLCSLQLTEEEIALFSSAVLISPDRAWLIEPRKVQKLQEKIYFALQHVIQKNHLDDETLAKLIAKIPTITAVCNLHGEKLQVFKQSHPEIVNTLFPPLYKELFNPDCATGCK
Retinoic acid receptor RXR-alpha (Homo sapiens), sequence (P19793 whole entry, looked up, the tested form may be a part): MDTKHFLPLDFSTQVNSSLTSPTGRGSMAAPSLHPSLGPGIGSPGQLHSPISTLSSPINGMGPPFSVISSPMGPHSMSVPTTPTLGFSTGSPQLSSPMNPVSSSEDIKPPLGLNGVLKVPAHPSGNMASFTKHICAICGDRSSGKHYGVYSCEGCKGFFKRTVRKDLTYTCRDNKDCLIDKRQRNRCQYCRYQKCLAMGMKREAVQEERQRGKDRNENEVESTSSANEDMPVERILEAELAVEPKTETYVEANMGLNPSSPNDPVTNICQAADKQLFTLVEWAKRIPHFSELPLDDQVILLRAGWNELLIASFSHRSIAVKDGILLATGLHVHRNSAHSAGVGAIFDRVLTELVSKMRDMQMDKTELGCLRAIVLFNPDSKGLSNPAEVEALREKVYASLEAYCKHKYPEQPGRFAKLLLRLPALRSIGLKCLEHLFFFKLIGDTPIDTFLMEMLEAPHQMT
human Vitamin D Receptor (VDR), VDR (gene 7421), sequence (P11473 whole entry, looked up, the tested form may be a part): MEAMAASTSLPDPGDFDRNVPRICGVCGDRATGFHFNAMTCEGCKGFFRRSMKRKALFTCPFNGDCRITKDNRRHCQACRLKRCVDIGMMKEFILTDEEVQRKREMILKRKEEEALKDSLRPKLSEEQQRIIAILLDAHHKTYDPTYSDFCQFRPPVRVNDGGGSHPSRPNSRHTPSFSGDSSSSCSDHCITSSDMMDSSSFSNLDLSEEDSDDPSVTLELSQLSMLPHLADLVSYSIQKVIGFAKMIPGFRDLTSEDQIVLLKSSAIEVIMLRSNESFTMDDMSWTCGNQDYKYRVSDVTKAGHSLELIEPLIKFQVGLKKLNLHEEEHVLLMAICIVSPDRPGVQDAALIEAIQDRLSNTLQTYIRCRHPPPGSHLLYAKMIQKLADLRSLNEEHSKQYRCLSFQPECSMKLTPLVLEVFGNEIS
Nuclear receptor subfamily 1 group I member 2 (Homo sapiens), sequence (O75469 whole entry, looked up, the tested form may be a part): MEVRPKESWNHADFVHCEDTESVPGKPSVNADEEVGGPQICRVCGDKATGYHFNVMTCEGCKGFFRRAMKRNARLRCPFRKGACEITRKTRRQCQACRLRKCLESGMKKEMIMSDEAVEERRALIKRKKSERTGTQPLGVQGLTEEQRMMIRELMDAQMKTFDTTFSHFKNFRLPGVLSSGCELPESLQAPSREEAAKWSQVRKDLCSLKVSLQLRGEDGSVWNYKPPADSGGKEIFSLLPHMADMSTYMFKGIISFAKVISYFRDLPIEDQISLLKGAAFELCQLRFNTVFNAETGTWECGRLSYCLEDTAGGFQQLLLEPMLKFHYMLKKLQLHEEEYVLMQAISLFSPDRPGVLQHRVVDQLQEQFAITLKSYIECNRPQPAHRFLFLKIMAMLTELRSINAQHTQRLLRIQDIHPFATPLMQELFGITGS
Nuclear receptor subfamily 1 group I member 3 (Homo sapiens), sequence (Q14994 whole entry, looked up, the tested form may be a part): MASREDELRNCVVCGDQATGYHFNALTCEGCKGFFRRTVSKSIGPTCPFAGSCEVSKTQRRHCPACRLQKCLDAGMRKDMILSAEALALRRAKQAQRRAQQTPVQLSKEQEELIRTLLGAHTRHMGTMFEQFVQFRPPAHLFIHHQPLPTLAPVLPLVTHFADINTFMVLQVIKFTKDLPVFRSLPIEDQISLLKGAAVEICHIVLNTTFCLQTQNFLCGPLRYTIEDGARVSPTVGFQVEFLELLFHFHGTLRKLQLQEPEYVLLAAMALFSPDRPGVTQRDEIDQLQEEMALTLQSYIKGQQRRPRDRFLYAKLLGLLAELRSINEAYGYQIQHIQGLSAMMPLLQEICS
Glucocorticoid receptor (Homo sapiens), sequence (P04150 whole entry, looked up, the tested form may be a part): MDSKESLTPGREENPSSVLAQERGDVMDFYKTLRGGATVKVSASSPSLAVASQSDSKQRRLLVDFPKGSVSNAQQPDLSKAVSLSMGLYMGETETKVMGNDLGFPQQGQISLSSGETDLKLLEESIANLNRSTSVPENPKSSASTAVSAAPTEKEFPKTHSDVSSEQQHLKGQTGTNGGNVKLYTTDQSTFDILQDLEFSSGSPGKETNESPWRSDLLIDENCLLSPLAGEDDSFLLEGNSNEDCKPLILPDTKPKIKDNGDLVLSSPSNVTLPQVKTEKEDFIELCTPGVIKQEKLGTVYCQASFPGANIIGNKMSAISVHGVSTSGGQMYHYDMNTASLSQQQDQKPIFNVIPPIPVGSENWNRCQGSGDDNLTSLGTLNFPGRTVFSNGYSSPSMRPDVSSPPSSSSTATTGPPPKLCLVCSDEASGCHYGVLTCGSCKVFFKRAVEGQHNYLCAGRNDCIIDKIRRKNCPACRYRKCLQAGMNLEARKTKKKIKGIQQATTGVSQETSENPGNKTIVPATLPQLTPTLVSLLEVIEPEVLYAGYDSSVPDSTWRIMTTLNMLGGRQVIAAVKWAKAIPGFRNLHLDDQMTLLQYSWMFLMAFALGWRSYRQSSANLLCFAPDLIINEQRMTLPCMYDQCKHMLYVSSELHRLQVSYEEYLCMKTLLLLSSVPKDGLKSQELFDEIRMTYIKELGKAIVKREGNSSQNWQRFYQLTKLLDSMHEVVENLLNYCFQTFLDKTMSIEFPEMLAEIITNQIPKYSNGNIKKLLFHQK

As for `CC=Cc1ccc2c(c1)OCO2`, the compound was classed as inactive in [1], in assay [2], in assay [3], in assay [4], in [5] and in [6]. The result in assay [7], in assay [8] and in assay [9] was inactive.
For `O=C(O)c1cc[c]([Hg][Cl])cc1`, the compound was called inactive in [10], in [11], in assay [4], in assay [12] and in assay [8]. In addition, the AC50 in [2] is 49.3 µM (active).
`C=CC(=O)OCCCCOC(=O)C=C`: the compound was called inactive in [10], in assay [2] and in assay [6]. Besides, the AC50 is 65.8 µM (active) in assay [11] and 24.2 µM (active) in assay [9].
Take `C#CC1(O)CCCCC1`: the compound was classed as inactive in assay [4], in [12] and in assay [8]. In assay [9], the AC50 is 61.7 µM (active).
For the compound `O=C(O)CCCc1ccc(N(CCCl)CCCl)cc1`, the outcome in assay [10], in assay [11], in assay [2], in assay [14], in assay [4] and in assay [15] was inactive. Also, the outcome in assay [16], in assay [17], in assay [18], in [12], in assay [7] and in assay [8] was inactive. The outcome in assay [19] was inactive. Further, the AC50 is 26.3 µM (active) and 20 µM (active) in assay [13]; 20 µM (active) in [14]; 32.8 µM (active) in [15]; 0.687 µM (active) in assay [16]; 28.9 µM (active) in assay [17]; 8.11 µM (active) in assay [18]. In assay [9], the AC50 was 27.3 µM (active).
On to `O=C1C(Cl)=C(Cl)C(=O)C(Cl)=C1Cl`, for which the outcome in assay [10], in assay [1], in [2], in [3], in assay [5] and in assay [6] was inactive. The outcome in [18] and in [12] was inactive. Further, the AC50 in [11] was 72.4 µM (active); in assay [13] it was 15 µM (active); in [14], 25.4 µM (active); in [15], 29.2 µM (active); in assay [16], 31.9 µM (active); in [17], 35.6 µM (active). In addition, the AC50 was 21.6 µM (active) and 44.2 µM (active) in assay [7]; 73.4 µM (active) and 73.7 µM (active) in assay [8]; 57.6 µM (active) and 56.4 µM (active) in assay [19]; 81.6 µM (active) in assay [9].
Turning to `COc1cc(OC)c(OC)cc1C=O`, in assay [10], the AC50 was 27.6 µM (active). For the same compound, the result in [3], in [5], in assay [6], in [7], in assay [8] and in [19] was inactive.
Regarding `CN1C(=O)CCS(=O)(=O)C1c1ccc(Cl)cc1` (stereo not given), the result in assay [2] and in [3] was inactive.
In the case of `CC(C)(C)C(O)C(Oc1ccc(-c2ccccc2)cc1)n1cncn1` (stereo not given), the compound was called inactive in assay [10], in assay [20], in [2], in assay [14], in assay [5] and in assay [15]. For the same compound, the compound was called inactive in assay [6], in assay [17], in assay [18] and in [12]. Moreover, the AC50 in assay [11] was 55.2 µM (active); in [13], 32.3 µM (active); in assay [3], 1.78 µM (active); in assay [16] it was 31.8 µM (active).

The values are drawn from PubChem BioAssay (EPA / NIEHS).
